Values joined by “and” are separate entries in the source; they are usually repeats but may differ in a detail not shown here. Identical values can stand only once. Results filed as inconclusive are left out. Some compounds were tested as several samples or in several runs, with calls that do not always agree. Active and inactive are the calls of the source. Unless noted, calls follow the shape of the dose curve; as a rule, active = well fitted curve in the direction sought with a large enough effect; inconclusive = small, poorly fitted or top-dose-only effect, or another doubt; inactive = no such curve, though single readings can be large; an effect the other way counts as inactive or inconclusive.

Assay [1] deals with Cytochrome P450 1A2 (Homo sapiens) (UniProt P05177). As to the kind of experiment: p450-cyp1a2 (AID 410; calls by dose curve). Summed up: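 20nM CYP1A2, 100uM Luciferin-ME (=Km), 100mM KPO4; cpd 10 min RT; +NADPH regen, 60 min RT; stop/detect 20 min; luminescence. Normalized to furafylline 57 uM = full inhibition.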
The target in assay [2] is Glucocorticoid receptor (Homo sapiens) (UniProt P04150). The experiment in a line: GR-GFP Redistribution (AID 450;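 active = compounds whose dose series gives a full or clear partial fitted curve of increased nuclear translocation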; also: potency is read from the fitted curve at half-maximal effect). To be noted: U2OS GR-GFP nuclear translocation, laser cytometry, 2 h.
Assay [3] shares this target. The experiment in a line: GR-EFC Redistribution (AID 451; calls by dose curve; also: potency is read from the fitted curve at half-maximal effect). To be noted: CHO-K1 GR-EFC translocation, beta-gal luminescence, 2 h. In outline: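 CHO-K1 cells stably expressing nuclear-localized β-gal enzyme acceptor and GR fused C-terminally to the enzyme donor fragment; ligand-driven nuclear translocation restores β-gal by complementation. Compounds titrated up to 46 uM final, 2 h at 37 °C; luminescence read.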

Assay [4] addresses Mitogen-activated protein kinase 10 (Mus musculus) (UniProt Q61831). The experiment in a line: JNK3 AlphaScreen Assay (AID 530; active = well fitted curve in either direction with a large enough effect, not every such curve was filed as active;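 also: kinase came from lysate of stimulated human HepG2 cells; signal reports phosphorylation of biotinylated GST-cJun 1-79 at Ser73 with 10 µM ATP; series mostly up to about 57 µM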). Summed up:
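Biotinylated GST-cJun(1-79) served as substrate for JNK3 in HepG2 lysates stimulated with IL-1beta and TNF-alpha. ATP was 10 uM final, pH 7.6. Ser73 phosphorylation was quantified by AlphaScreen (680 nm excitation).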
(In Alpha technology, singlet oxygen from a donor bead excites a nearby acceptor bead.)

In assay [5] the target is 3',5'-cyclic-AMP phosphodiesterase 4B (Homo sapiens) (UniProt Q07343). The experiment in a line: qHTS Assay for Inhibitors of PDE-IV (AID 607; active = well fitted activation curve with a large enough effect in the main read-out, with a control signal flat, not every such curve was filed as active). Summed up: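 The readout is membrane depolarisation from a cAMP-sensing CNG channel, detected with a potential dye at ex 535/em 590. Cells were HEK293-derived (endogenous PDE-IV) at 1000 cells/well, titrated up to 22.9 uM final.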
In general terms: qHTS replaces the single test concentration by a dilution series.

Assay [6] addresses Guanine nucleotide-binding protein G(i) subunit alpha-1 (Homo sapiens) (UniProt P63096). As to the kind of experiment: qHTS Assay for Inhibitors of RGS12 GoLoco Motif Activity (Green Fluorophore) (AID 879).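 Also: negative values mean loss of peptide binding seen as reduced polarization.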 In outline: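 A drop in FITC polarization marked displacement of the FITC-tagged RGS12 GoLoco peptide (10 nM) from Gαi1 (50 nM). Compounds were incubated 10 min at room temperature in Tris pH 7.5 buffer containing 150 mM NaCl, 0.1 mM GDP and 0.05% NP40; unlabeled peptide titration served as control.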

Assay [7] addresses Cytochrome P450 2C9 (Homo sapiens) (UniProt P11712). As to the kind of experiment: qHTS Assay for Inhibitors and Substrates of Cytochrome P450 2C9 (AID 883). Also: potency is read from the fitted curve at half-maximal effect; nearly all actives have a fitted effect of over 60% in size. In outline:
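CYP2C9 deoxyluciferin hydroxylation, 37C, 60 min with NADPH regeneration; 10nM enzyme, 100uM Luciferin-H (KM). Glo detection reagent stopped reaction; luminescence normalized to sulphaphenazole (57uM) full inhibition.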

Assay [8] has as its target Cytochrome P450 3A4 (Homo sapiens) (UniProt P08684). The experiment in a line: qHTS Assay for Activators of Cytochrome P450 3A4 (AID 885). Also: nearly all actives have a fitted effect of over 65% in size. In outline:
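Activators are scored by enhanced luminescence from CYP3A4 conversion of luciferin-PPXE (25uM, equal to KM) to luciferin, after 60 min at RT with an NADPH-regenerating system.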

In assay [9] the target is Cytochrome P450 2D6 (Homo sapiens) (UniProt P10635). The experiment in a line: qHTS Assay for Inhibitors and Substrates of Cytochrome P450 2D6 (AID 891). Also: nearly all actives have a fitted effect of over 60% in size. Also: potency is read from the fitted curve at half-maximal effect. In outline:
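Luminescent read-out of luciferin formed by 5 nM human CYP2D6 demethylating 30 uM Luciferin-ME EGE (Km level) over 60 min at room temperature after NADPH regeneration addition. Data normalized to full inhibition by 1.43 uM quinidine.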

Assay [10] deals with Cytochrome P450 2C19 (Homo sapiens) (UniProt P33261). As to the kind of experiment: qHTS Assay for Inhibitors and Substrates of Cytochrome P450 2C19 (AID 899). Also: nearly all actives have a fitted effect of over 60% in size. Also: potency is read from the fitted curve at half-maximal effect. In outline:
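In 50mM KPO4, the reaction held 5nM enzyme and KM-level (10uM) Luciferin-H EGE; it ran 60 min at 37C after NADPH regeneration and a 10 min compound preincubation. Luminescence values were scaled to 57uM ketoconazole as complete inhibition.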

A short description of assay [11]: qHTS Assay for Identification of Small Molecule Agonists for Thrombopoietin (TPO) Signaling Pathway (AID 917). Summed up:
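Ba/F3 (mouse) + hTPO receptor + GpIIb-promoter luciferase; IL-3 withdrawn overnight; compound + 26 pM TPO (EC50), 24 hrs, 37 C, 5% CO2; Steadylite luminescence, 10 min RT.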

For assay [12], the target named is Pyruvate kinase (Leishmania mexicana) (UniProt Q27686). As to the kind of experiment: qHTS Validation Assay for Inhibitors of Leishmania Mexicana Pyruvate Kinase (AID 945). In outline:
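Substrate mix (0.5 mM PEP, 0.1 mM ADP, 7 mM MgCl2, 50 mM KCl, pH 7.2 imidazole) received compound by pin tool, then 0.2 nM LmPYK E451W. After 1 h at room temperature, PKLight was added and luminescence measured.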

Assay [13] concerns the target Pyruvate kinase PKM (Homo sapiens) (UniProt P14618). As to the kind of experiment: qHTS Assay for Activators of Human Muscle Pyruvate Kinase (AID 954; active = well fitted curve in the direction sought with a large enough effect, not every such curve was filed as active). In outline: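 PKM2, human, >95% pure, 0.1 nM; PEP 0.5 mM (Km), ADP 0.1 mM; 50 mM imidazole pH 7.2, 50 mM KCl, 0.01% Tween 20, 0.05% BSA; 1 h RT; luciferase luminescence readout.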
Assay [14] deals with Alpha-galactosidase A (Homo sapiens) (UniProt P06280). As to the kind of experiment: Counterscreen for Glucocerebrosidase Inhibitors: qHTS Assay for Human alpha-Galactosidase at pH 4.5 (AID 992). In outline:
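Fluorogenic 4-MU alpha-D-galactoside (80 uM) hydrolysis, 2 nM enzyme, pH 4.5 citrate buffer + 0.005% Tween-20; 20 min RT; NaOH/glycine pH 10 stop; Ex365/Em440. Compounds titrated 0.7 nM–77 uM; Hill-equation AC50.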
(A counterscreen serves to expose hits that act by an unwanted route or on another target.)

Assay [15] concerns the target alpha-glucosidase (Oryza sativa, rice) (UniProt Q653V4). The experiment in a line: Counterscreen for Glucocerebrosidase Inhibitors: qHTS Assay for Rice alpha-Glucosidase at pH 5.0 (AID 997). Summed up:
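Endpoint fluorogenic assay at pH 5.0: compounds (0.7 nM to 77 uM) titrated against 4 nM rice enzyme and 400 uM 4-MU-alpha-glucoside for 20 min at room temperature; NaOH/glycine stop, read ex 365/em 440 nm, Hill-fitted AC50.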

Assay [16] in a line: Validation of Assay for Modulators of Lamin A Splicing (AID 1459; active = well fitted curve in the direction sought with a large enough effect in the signal ratio; the % refers to the signal ratio;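 also: cells exposed to compound for two days before reading; ratio rise marks activators and ratio drop marks inhibitors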). In outline: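 Readout: ratio of GFP (500-530 nm) to RFP (575-640 nm) total object intensity by 488 nm laser-scanning cytometry after 48 hrs. Cells were HeLa S3 clones carrying lamin A-EGFP minigene plus DsRed2 viability reporter; vehicle 0.5% DMSO final.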
Assay [17] deals with DNA repair nuclease/redox regulator APEX1 (Homo sapiens) (UniProt P27695). The experiment in a line: qHTS Validation Assay for Inhibitors of the Human Apurinic/apyrimidinic Endonuclease 1 (APE1) (AID 1705;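 also: TAMRA fluorescence gain over two minutes as APE1 cuts a quenched THF abasic duplex; series mostly up to about 57 µM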). In outline:
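Read-out: TAMRA fluorescence (525 nm ex, 598 nm em) from cleavage of a quenched THF abasic-site duplex, 50 nM final; activity taken as intensity change between third and first of three reads 60 s apart.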

A short description of assay [18]: Counterscreen for APE1 Inhibitors: Fluorescent Dye Displacement Validation Assay (AID 1707). Summed up:
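Endpoint fluorescence read at 480 nm excitation / 540 nm emission; DNA-binding compounds lower signal by displacing 250 nM Thiazole Orange from 50 nM dsDNA containing a tetrahydrofuran abasic site, Tris-HCl pH7.5 buffer with NaCl and MgCl2.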

A short description of assay [19]: qHTS for differential inhibitors of proliferation of Plasmodium falciparum line 7G8 (AID 1815).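 Also: potency is read from the fitted curve at half-maximal effect; parasite growth measured after three days of incubation.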
The nature of assay [20]: qHTS for differential inhibitors of proliferation of Plasmodium falciparum line W2 (AID 1883).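 Also: potency is read from the fitted curve at half-maximal effect; parasites grown with compound for 72 h before lysis and staining.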 The conditions noted are these: Potency: Plasmodium falciparum W2 proliferation inhibition.
The nature of assay [21]: qHTS for differential inhibitors of proliferation of Plasmodium falciparum line HB3 (AID 1886).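 Also: parasites grown with compound for 72 h before SYBR Green readout.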 To be noted: Potency: Plasmodium falciparum HB3 proliferation inhibition.
Assay [22] has as its target ATP-dependent DNA helicase Q1 (Homo sapiens) (UniProt P46063). The experiment in a line: qHTS Validation Assay for Inhibitors of RecQ-Like Dna Helicase 1 (RECQ1) (AID 2353). In outline:
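RECQ1T1 50 nM; forked duplex (20 bp + 30-nt ss tails) 200 nM, ATP 2 mM final; pH 8.0, 2 mM MgCl2, 2.5 ug/ml poly(dI-dC); 15 min compound preincubation; discontinuous kinetic read over 2 h at RT.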

A short description of assay [23]: Quantitative high throughput screen for delayed death inhibitors of the malarial parasite plastid, 96 hour incubation (AID 488745).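 Also: luciferase-expressing P. falciparum in erythrocytes at 2% hematocrit and 0.1% parasitemia; series mostly up to about 29 µM; nearly all actives have a fitted effect of over 70% in size.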 In outline:
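Luciferase-expressing P. falciparum, infected RBCs 2% Hct/0.1% parasitemia (final); 96 h cpd exposure, 37 C, 5% CO2; RPMI 1640 + 0.5% Albumax, bicarbonate, gentamycin. Readout: luminescence loss = growth inhibition.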

Assay [24] can be described thus: Quantitative high throughput screen for delayed death inhibitors of the malarial parasite plastid, 48 hour incubation (AID 488752). Also: nearly all actives have a fitted effect of over 65% in size. In outline: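 Luciferase-expressing P. falciparum in RBCs, 2% Hct, 0.1% parasitemia final; RPMI 1640 + 0.5% Albumax; 48 h, 37 C, 5% CO2; luminescence readout, signal drop = growth inhibition.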

Chain of Glucocorticoid receptor (Homo sapiens) (P04150 whole entry, looked up, the tested form may be a part): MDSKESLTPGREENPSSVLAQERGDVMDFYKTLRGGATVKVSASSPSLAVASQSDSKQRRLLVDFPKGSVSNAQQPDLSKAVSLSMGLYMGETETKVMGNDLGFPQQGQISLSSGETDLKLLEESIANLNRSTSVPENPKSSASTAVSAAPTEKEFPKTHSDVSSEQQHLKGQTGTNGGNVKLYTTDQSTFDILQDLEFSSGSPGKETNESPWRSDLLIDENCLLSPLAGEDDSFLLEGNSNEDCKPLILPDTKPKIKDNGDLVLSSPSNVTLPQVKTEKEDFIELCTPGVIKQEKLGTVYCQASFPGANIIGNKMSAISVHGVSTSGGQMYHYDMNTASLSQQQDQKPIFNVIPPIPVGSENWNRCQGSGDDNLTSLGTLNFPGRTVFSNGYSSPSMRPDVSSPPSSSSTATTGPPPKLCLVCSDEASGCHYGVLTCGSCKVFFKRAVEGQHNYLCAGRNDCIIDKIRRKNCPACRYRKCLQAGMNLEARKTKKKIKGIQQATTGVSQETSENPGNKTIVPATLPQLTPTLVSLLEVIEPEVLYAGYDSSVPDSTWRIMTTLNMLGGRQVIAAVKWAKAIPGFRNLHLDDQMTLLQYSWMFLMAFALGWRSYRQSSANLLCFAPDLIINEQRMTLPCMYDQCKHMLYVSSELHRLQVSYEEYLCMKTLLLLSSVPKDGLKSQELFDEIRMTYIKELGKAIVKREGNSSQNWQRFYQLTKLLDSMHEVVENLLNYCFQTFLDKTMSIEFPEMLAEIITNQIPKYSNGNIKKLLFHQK
Chain of Cytochrome P450 2C19 (Homo sapiens) (P33261 whole entry, looked up): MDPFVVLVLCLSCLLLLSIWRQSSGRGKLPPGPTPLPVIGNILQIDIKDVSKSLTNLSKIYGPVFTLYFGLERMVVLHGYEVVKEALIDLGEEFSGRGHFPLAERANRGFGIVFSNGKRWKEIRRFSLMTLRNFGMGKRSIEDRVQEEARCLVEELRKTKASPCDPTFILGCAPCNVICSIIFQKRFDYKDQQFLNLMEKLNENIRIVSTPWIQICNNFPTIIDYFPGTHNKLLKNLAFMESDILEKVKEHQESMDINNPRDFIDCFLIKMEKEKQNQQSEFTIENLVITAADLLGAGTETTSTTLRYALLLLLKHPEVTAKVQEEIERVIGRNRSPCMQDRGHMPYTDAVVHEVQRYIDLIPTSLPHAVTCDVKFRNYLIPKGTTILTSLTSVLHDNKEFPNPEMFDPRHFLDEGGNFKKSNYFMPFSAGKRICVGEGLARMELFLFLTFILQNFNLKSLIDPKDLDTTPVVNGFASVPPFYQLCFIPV
Chain of Cytochrome P450 2D6 (Homo sapiens) (P10635 whole entry, looked up): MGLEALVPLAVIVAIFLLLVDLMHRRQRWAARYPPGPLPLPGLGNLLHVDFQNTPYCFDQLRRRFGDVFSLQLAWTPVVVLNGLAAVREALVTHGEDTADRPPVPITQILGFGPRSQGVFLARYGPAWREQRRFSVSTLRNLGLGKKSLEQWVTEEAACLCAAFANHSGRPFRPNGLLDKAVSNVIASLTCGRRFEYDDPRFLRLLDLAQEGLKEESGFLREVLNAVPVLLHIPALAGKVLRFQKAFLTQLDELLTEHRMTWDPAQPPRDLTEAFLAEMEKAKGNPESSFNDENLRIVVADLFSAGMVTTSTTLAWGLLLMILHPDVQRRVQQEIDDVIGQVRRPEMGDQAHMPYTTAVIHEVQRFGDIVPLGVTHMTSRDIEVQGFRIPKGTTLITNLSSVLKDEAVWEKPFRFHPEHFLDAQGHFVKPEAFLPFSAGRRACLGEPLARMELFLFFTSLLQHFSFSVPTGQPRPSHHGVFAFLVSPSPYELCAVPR
Chain of Alpha-galactosidase A (Homo sapiens) (P06280 whole entry, looked up): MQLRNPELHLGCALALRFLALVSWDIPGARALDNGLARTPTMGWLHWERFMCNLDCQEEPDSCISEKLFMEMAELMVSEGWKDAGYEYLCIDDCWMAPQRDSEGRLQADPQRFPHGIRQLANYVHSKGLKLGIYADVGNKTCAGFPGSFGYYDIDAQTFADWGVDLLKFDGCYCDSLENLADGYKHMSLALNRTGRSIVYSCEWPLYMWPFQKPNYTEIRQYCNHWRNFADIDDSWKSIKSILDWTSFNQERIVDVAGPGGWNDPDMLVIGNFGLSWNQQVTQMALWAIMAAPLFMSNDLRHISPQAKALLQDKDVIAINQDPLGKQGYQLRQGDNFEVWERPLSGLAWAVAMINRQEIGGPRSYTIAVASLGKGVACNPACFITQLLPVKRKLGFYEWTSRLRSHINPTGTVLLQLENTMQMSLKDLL
Chain of ATP-dependent DNA helicase Q1 (Homo sapiens) (P46063 whole entry, looked up): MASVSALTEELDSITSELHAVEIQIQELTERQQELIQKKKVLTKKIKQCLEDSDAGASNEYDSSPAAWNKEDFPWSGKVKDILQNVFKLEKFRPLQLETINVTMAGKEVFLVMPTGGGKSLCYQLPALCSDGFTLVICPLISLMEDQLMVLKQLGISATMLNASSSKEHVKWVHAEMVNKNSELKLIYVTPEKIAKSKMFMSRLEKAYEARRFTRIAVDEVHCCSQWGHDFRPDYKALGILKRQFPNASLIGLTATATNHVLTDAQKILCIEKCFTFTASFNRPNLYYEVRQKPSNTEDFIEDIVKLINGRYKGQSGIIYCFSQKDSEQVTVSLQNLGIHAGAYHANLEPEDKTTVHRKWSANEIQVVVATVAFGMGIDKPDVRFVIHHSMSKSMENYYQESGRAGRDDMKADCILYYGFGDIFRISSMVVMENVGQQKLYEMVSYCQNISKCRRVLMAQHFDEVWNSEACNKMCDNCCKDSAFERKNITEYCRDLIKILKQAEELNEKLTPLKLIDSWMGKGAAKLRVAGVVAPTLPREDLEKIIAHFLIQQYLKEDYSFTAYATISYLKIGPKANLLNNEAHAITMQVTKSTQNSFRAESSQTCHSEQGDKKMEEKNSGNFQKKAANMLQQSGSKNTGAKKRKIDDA
Chain of Pyruvate kinase PKM (Homo sapiens) (P14618 whole entry, looked up): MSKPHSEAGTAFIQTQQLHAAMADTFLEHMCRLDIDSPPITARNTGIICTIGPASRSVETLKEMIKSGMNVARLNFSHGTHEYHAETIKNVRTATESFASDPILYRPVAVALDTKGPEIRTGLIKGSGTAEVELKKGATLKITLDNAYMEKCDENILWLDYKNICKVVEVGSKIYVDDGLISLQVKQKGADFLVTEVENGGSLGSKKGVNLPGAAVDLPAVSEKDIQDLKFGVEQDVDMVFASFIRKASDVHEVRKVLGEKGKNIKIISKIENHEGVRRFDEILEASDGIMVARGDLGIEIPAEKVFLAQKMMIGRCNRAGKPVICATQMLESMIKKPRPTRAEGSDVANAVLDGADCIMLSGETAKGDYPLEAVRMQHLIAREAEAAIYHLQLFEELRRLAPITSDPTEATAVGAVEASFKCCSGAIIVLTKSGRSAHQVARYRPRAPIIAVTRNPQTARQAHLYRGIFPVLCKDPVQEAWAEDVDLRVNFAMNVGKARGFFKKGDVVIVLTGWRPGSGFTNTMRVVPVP
Chain of Guanine nucleotide-binding protein G(i) subunit alpha-1 (Homo sapiens) (P63096 whole entry, looked up): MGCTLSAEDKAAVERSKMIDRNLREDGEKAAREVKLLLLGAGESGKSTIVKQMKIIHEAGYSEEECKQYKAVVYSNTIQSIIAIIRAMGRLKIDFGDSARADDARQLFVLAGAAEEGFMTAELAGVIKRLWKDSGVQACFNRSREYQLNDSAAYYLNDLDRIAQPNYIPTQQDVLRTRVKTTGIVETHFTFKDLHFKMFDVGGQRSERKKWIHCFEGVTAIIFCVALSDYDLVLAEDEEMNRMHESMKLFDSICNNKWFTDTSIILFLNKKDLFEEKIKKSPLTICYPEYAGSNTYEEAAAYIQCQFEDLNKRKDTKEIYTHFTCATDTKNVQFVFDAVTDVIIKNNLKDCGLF
Chain of Pyruvate kinase (Leishmania mexicana) (Q27686 2-499 E452W): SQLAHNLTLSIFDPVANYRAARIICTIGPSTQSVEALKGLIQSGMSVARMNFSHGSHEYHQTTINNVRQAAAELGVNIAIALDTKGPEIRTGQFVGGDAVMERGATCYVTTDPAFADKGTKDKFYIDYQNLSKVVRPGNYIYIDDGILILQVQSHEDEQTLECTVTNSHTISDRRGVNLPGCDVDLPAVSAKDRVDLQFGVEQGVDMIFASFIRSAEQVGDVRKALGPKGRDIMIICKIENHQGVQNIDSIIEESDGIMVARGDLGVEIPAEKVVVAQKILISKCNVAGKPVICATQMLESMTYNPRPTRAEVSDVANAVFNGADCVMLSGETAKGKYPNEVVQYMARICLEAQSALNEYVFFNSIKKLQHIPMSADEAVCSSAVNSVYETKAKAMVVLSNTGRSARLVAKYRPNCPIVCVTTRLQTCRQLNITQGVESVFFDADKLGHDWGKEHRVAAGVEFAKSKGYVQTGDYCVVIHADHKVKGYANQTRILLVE
Chain of Cytochrome P450 2C9 (Homo sapiens) (P11712 whole entry, looked up): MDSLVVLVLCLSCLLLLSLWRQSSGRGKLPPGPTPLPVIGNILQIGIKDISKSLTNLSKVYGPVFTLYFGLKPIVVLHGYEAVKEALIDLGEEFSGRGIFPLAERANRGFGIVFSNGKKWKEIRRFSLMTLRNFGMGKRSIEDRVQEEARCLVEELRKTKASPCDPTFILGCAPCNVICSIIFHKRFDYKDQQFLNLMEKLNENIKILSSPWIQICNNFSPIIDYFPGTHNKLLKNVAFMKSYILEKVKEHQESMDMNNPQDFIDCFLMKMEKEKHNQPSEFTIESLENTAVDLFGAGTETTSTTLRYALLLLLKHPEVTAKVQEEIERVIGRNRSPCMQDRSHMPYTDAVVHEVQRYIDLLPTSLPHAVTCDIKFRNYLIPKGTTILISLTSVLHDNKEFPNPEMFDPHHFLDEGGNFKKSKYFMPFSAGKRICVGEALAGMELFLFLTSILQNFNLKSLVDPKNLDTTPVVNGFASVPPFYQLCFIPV

With `CN(CCOc1ccc(C[C@H](Nc2ccccc2C(=O)c2ccccc2)C(=O)O)cc1)c1ccccn1`, the Potency result in assay [1], in assay [5], in assay [8], in assay [12], in [17] and in assay [18] was “inactive” each time. Further, the Potency entry in [21], in [22], in [23] and in assay [24] was “inactive” in each case. Moreover, the Potency was > 46 µM (inactive) in assay [2]; > 46 µM (inactive) in [3]; 10 µM (active) in assay [7]; “inactive and 31.6 nM (active)” in [9]; “inactive and 3.98 µM (active)” in [10]; 8.91 µM (active) in [19]. Moreover, the Potency in assay [20] was 8.91 µM (active). Besides, the result in assay [4], in assay [6], in assay [11], in assay [13], in [14] and in [15] was inactive. Also, the compound was classed as inactive in assay [16].

Source of the values: PubChem BioAssay (NCATS).
